# Measured values reported in PubChem BioAssay (EPA / NIEHS).
# Inconclusive results are not listed. Active and inactive are the calls of the source. Rule for the calls: active = hit-call score of the fitted dose curve at least 0.9, where 1 is the maximum; inconclusive = response in the unintended direction; inactive = score below 0.9.
# Columns and labels:
# [1] = biological target: human AKT serine/threonine Kinase 1 (AKT1), AKT1 (gene 207) (UniProt P31749); test: NVS_ENZ_hAKT1: NovaScreen (NVS) Enzymatic Assay for human AKT serine/threonine Kinase 1 (AKT1) (AID 2283138)
# Outline: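 Compounds were first tested in duplicate at 25 uM, and those passing a threshold such as 30% inhibition were run in concentration-response to a maximum of 50 uM. Enzyme activity was measured after 1 h by fluorescence following substrate/product mobility-shift separation.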
# [2] = biological target: human AKT serine/threonine Kinase 2 (AKT2), AKT2 (gene 208) (UniProt P31751); test: NVS_ENZ_hAKT2: NovaScreen (NVS) Enzymatic Assay for human AKT serine/threonine Kinase 2 (AKT2) (AID 2283141)
# Outline: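 Cell-free fluorescence/electrophoretic mobility shift readout of recombinant human AKT2 activity, 1 h after chemical dosing. Duplicate primary screen at 25 uM, then singleton concentration-response up to 50 uM; loss of signal versus DMSO baseline.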
# [3] = biological target: human Colony Stimulating Factor 1 Receptor (CSF1R), CSF1R (gene 1436) (UniProt P07333); test: NVS_ENZ_hCSF1R: NovaScreen (NVS) Enzymatic Assay for human Colony Stimulating Factor 1 Receptor (CSF1R) (AID 2283150)
# Outline: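 Compounds screened in duplicate at 25 uM, then concentration-response (top 50 uM) for those passing threshold such as 30% inhibition; recombinant CSF1R activity measured 1 h post-dosing via fluorescent substrate/product mobility-shift separation, loss of signal versus DMSO.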
# [4] = biological target: Glycogen synthase kinase-3 beta (Homo sapiens) (UniProt P49841); test: NVS_ENZ_hGSK3b: NovaScreen (NVS) Enzymatic Assay for human Glycogen Synthase Kinase-3 beta (GSK3b) (AID 2283165)
# Outline: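 Recombinant enzyme with specific fluorescent substrate, 1 h, product separated by electrophoretic mobility shift. Primary duplicate screen at 25 uM; actives (e.g. 30% inhibition) followed in singleton concentration-response to 50 uM. Signal loss fitted versus DMSO.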
# [5] = biological target: human Caspase 5 (CASP5), CASP5 (gene 838) (UniProt P51878); test: NVS_ENZ_hCASP5: NovaScreen (NVS) Enzymatic Assay for human Caspase 5 (CASP5) (AID 2283137)
# Outline: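 Chemicals were first tested in duplicate at 25 uM against recombinant caspase 5 from E. coli. Activity was read by fluorescence intensity 2 hours after dosing. Those passing a preset inhibition threshold were retested in singleton concentration-response up to 50 uM.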
# [6] = biological target: human Caspase 8 (CASP8), CASP8 (gene 841) (UniProt Q14790); test: NVS_ENZ_hCASP8: NovaScreen (NVS) Enzymatic Assay for human Caspase 8 (CASP8) (AID 2283146)
# Outline: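 The primary screen tested compounds in duplicate at a single 25 uM concentration, with actives followed up in concentration series. Activity of recombinant (E. coli) protease was measured by fluorescence 1 h post-dose, as signal loss against DMSO.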
# [7] = biological target: human Elastase, ELANE (gene 1991) (UniProt P08246); test: NVS_ENZ_hElastase: NovaScreen (NVS) Enzymatic Assay for human Elastase (AID 2283153)
# Outline: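 Concentration-response to 50 uM max, run singly for chemicals passing a threshold (e.g., 30% inhibition) in a duplicate 25 uM single-point screen. Neutrophil-derived human elastase, absorbance read-out of enzyme activity at 1.5 h; DMSO baseline.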
# [8] = biological target: human CYP2C9, CYP2C9 (gene 1559) (UniProt P11712); test: NVS_ADME_hCYP2C9: NovaScreen (NVS) CYP450-related Enzyme Activity (ADME) Assay for human CYP2C9 (AID 2283108)
# Outline: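 Cell-free assay of recombinant human CYP2C9 produced in Sf9 cells, with enzyme activity read by fluorescence intensity 0.75 h after compound addition. Loss of signal versus an acetonitrile negative control indicates inhibition. Primary screen used 10 uM in duplicate; actives were retested in concentration series.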
# [9] = biological target: Cytochrome P450 3A4 (Homo sapiens) (UniProt P08684); test: NVS_ADME_hCYP3A4: NovaScreen (NVS) CYP450-related Enzyme Activity (ADME) Assay for human CYP3A4 (AID 2283110)
# Outline: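 Activity is derived from decreased fluorescence intensity relative to acetonitrile, measured 0.33 hour after dosing insect-cell-expressed CYP3A4 in a cell-free format. Screening used 10 uM in duplicate before concentration-response follow-up.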
# [10] = biological target: human Esterase Plasma (ES), BCHE (gene 590) (UniProt P06276); test: NVS_ENZ_hES: NovaScreen (NVS) Enzymatic Assay for human Esterase Plasma (ES) (AID 2283157)
# Outline: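 Screening ran at 25 uM in duplicate, followed by singleton concentration series reaching 50 uM for actives. Human plasma protein, colorimetric detection, 0.25 h exposure, DMSO negative control.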
# [11] = biological target: human Beta-secretase (BACE), BACE1 (gene 23621) (UniProt P56817); test: NVS_ENZ_hBACE: NovaScreen (NVS) Enzymatic Assay for human Beta-secretase (BACE) (AID 2283140);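 note: hits are inhibitors that reduce fluorescent substrate signal versus DMSO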
# Outline: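 Fluorescence intensity read-out of protease activity defines this endpoint; signal loss relative to DMSO baseline marks inhibition. Recombinant enzyme from SF9 cells, cell-free format, 1 h exposure. Single-concentration duplicate screen (25 uM) precedes concentration-series follow-up.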
# [12] = biological target: human Dual Specificity Protein Phosphatase 3 (DUSP3), DUSP3 (gene 1845) (UniProt P51452); test: NVS_ENZ_hDUSP3: NovaScreen (NVS) Enzymatic Assay for human Dual Specificity Protein Phosphatase 3 (DUSP3) (AID 2283152);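 note: phosphatase activity of recombinant human DUSP3 on a fluorogenic substrate without cells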
# Outline: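 Cell-free fluorescence-intensity enzyme activity assay with recombinant protein and substrate; loss of signal fitted relative to DMSO baseline. Primary screen in duplicate at 25 uM, actives then run in concentration series; measured 0 h after dosing.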
# [13] = biological target: human Caspase 4 (CASP4), CASP4 (gene 837) (UniProt P49662); test: NVS_ENZ_hCASP4: NovaScreen (NVS) Enzymatic Assay for human Caspase 4 (CASP4) (AID 2283143)
# Outline: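 Compounds were first tested in duplicate at 25 uM, and hits were titrated singly to a 50 uM maximum. Recombinant protease from E. coli was read by fluorescence 2 h post-dose, and activity loss was fitted against the DMSO baseline.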
# CDK2 (gene 1017) = CDK2 (gene 1017) (UniProt P24941); test: NVS_ENZ_hCDK2: NovaScreen (NVS) Enzymatic Assay for human Cyclin-Cependent Kinase 2 (CDK2) (AID 2283144)
# Outline: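 Compounds screened in duplicate at 25 uM, then in singleton concentration-response to a maximum of 50 uM, against recombinant CDK2; kinase activity read 1 hr after dosing by fluorescence with mobility-shift separation of substrate and product.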
# [14] = biological target: human Casein Kinase 1-delta (CK1D), CSNK1D (gene 1453) (UniProt P48730); test: NVS_ENZ_hCK1D: NovaScreen (NVS) Enzymatic Assay for human Casein Kinase 1-delta (CK1D) (AID 2283148)
# Outline: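 Recombinant human CK1-delta, cell-free; fluorescent substrate with electrophoretic mobility-shift separation of product, read 1 h after dosing. Single 25 uM duplicate screen, then concentration-response up to 50 uM; loss of signal vs DMSO.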
# [15] = biological target: human Ephrin type-A Receptor 1 (EphA1), EPHA1 (gene 2041) (UniProt P21709); test: NVS_ENZ_hEphA1: NovaScreen (NVS) Enzymatic Assay for human Ephrin type-A Receptor 1 (EphA1) (AID 2283158);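 note: activity is signal loss versus DMSO meaning EphA1 kinase inhibition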
# Outline: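 Biochemical kinase assay run cell-free; 1 h incubation; readout is fluorescence with mobility-shift separation of product. Concentration-response up to 50 uM for actives from a 25 uM screen.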
# [16] = biological target: human FYN Proto-Oncogene, Src family Tyrosine Kinase (Fyn), FYN (gene 2534) (UniProt P06241); test: NVS_ENZ_hFyn: NovaScreen (NVS) Enzymatic Assay for human FYN Proto-Oncogene, Src family Tyrosine Kinase (Fyn) (AID 2283161)
# Outline: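 Cell-free kinase activity read by fluorescence after mobility-shift separation of substrate and product, 1 h post-dose. Initial single concentration 25 uM in duplicate, then concentration-response follow-up; DMSO baseline.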
# Caspase-3 (Homo sapiens) = Caspase-3 (Homo sapiens) (UniProt P42574); test: NVS_ENZ_hCASP3: NovaScreen (NVS) Enzymatic Assay for human Caspase 3 (CASP3) (AID 2283139)
# Outline: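 Single-concentration screening at 25 uM in duplicate, with concentration-response follow-up to a 50 uM maximum for chemicals passing the threshold. Caspase-3 (human, E. coli-expressed) activity was read as substrate fluorescence after 1 h, with loss of signal relative to DMSO.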
# [17] = biological target: Histone deacetylase 3 (Homo sapiens) (UniProt O15379); test: NVS_ENZ_hHDAC3: NovaScreen (NVS) Enzymatic Assay for human Histone Deacetylase 3 (HDAC3) (AID 2283163)
# Outline: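 Cell-free enzyme format: loss of fluorescent product after mobility-shift separation, 1 h incubation, recombinant human HDAC3. Single 25 uM duplicate screen first, then concentration series to a 50 uM top for hits; DMSO as baseline.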
# [18] = biological target: human Acid Phosphatase 1 (ACP1), ACP1 (gene 52) (UniProt P24666); test: NVS_ENZ_hACP1: NovaScreen (NVS) Enzymatic Assay for human Acid Phosphatase 1 (ACP1) (AID 2283136)
# Outline: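 Cell-free fluorescence read-out of phosphatase activity, substrate and product separated by mobility shift, taken 1.5 h after compound addition; protein produced in Sf9. Single 25 uM duplicate screen, followed by concentration series for actives, scored as signal loss relative to DMSO.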
# Chain of human Esterase Plasma (ES), BCHE (gene 590) (P06276 whole entry, looked up): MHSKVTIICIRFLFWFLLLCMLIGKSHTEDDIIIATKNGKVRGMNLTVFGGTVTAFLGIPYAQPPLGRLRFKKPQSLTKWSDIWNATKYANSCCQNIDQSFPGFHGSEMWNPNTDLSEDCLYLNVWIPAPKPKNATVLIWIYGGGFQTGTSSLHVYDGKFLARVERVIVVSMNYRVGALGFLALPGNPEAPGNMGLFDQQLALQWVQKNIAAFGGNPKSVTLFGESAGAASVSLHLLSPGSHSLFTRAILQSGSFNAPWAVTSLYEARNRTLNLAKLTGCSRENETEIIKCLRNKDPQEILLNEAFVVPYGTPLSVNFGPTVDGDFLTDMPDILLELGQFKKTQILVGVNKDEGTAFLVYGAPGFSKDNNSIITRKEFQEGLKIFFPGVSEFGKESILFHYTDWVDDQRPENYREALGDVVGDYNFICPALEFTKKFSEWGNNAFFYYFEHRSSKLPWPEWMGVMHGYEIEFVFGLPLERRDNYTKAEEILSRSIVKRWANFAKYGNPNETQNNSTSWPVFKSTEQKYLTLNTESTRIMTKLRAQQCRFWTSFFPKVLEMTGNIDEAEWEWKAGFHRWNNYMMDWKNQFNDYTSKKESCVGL
# Chain of Glycogen synthase kinase-3 beta (Homo sapiens) (P49841 whole entry, looked up): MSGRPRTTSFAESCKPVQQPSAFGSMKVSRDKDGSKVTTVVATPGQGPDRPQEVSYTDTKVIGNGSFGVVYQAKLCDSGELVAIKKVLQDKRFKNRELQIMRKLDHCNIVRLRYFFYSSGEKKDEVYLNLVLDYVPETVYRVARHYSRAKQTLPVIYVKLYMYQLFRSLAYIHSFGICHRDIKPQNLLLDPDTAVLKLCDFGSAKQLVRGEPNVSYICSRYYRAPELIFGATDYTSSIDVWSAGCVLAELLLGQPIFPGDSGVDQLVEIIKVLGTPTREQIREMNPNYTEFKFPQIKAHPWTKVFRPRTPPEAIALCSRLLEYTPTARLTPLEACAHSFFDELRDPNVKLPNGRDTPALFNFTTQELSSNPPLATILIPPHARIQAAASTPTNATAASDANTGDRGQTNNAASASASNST
# Chain of human Caspase 5 (CASP5), CASP5 (gene 838) (P51878 whole entry, looked up): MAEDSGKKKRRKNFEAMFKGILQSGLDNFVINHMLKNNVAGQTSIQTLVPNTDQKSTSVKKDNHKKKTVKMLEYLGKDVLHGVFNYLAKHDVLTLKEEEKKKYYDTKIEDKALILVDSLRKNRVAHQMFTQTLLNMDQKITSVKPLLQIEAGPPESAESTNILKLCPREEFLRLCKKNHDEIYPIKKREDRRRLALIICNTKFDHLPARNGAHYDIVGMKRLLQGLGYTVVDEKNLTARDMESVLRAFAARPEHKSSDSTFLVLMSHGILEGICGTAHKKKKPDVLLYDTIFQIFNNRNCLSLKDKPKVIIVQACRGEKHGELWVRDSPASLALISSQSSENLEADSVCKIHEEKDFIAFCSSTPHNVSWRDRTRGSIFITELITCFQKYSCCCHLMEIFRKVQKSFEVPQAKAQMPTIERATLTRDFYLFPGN
# Chain of human FYN Proto-Oncogene, Src family Tyrosine Kinase (Fyn), FYN (gene 2534) (P06241 whole entry, looked up): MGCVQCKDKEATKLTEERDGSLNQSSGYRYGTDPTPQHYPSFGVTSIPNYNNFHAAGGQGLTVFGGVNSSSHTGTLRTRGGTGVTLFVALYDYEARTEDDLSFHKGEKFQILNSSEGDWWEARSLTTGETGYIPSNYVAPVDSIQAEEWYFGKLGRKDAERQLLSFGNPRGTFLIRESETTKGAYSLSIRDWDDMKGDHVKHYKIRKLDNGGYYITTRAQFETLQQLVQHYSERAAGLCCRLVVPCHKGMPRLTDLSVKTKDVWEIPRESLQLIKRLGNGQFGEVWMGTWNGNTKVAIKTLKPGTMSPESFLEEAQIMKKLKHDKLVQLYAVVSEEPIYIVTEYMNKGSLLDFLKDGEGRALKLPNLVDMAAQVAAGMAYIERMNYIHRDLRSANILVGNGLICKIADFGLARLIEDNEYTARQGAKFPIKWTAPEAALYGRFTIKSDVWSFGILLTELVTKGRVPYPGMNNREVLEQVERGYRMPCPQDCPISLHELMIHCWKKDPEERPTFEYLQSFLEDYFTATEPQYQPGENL
# Chain of human CYP2C9, CYP2C9 (gene 1559) (P11712 whole entry, looked up): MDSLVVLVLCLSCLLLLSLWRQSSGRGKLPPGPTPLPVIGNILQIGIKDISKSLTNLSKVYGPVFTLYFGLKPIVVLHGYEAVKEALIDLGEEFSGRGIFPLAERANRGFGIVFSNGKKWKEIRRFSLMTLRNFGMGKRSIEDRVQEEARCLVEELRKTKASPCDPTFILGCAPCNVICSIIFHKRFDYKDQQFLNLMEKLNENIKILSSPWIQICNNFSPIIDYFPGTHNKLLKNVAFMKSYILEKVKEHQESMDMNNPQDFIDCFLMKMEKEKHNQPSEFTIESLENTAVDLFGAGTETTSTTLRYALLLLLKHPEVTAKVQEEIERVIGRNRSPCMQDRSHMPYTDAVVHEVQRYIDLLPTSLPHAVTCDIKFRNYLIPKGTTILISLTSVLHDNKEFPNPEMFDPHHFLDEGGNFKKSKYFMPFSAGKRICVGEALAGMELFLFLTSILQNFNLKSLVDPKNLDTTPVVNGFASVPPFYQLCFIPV
# Chain of Cytochrome P450 3A4 (Homo sapiens) (P08684 whole entry, looked up): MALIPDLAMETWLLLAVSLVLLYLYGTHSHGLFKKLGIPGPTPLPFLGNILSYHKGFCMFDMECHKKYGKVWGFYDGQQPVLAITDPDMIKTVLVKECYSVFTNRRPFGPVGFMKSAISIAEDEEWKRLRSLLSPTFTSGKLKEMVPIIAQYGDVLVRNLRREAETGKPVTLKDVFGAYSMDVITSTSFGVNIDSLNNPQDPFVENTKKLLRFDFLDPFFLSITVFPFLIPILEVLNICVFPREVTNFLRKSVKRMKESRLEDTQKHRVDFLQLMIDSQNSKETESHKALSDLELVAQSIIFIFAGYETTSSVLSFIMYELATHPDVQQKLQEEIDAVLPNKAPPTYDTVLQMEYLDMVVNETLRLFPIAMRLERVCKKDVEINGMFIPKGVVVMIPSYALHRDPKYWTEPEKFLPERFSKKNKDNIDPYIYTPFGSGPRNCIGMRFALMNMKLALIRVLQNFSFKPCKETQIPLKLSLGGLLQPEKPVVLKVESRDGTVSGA
# Chain of human Casein Kinase 1-delta (CK1D), CSNK1D (gene 1453) (P48730 whole entry, looked up): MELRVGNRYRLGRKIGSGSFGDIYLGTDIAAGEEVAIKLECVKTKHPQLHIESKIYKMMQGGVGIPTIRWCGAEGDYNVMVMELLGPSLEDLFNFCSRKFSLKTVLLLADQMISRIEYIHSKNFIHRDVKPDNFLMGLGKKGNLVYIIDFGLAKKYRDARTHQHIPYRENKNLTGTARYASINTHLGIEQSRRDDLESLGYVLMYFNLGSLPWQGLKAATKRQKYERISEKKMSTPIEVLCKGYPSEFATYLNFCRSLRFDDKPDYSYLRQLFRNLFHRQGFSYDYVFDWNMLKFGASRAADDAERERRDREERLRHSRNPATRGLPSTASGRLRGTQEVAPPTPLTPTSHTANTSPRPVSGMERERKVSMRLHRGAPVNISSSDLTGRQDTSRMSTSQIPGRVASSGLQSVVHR
# Chain of human Elastase, ELANE (gene 1991) (P08246 whole entry, looked up): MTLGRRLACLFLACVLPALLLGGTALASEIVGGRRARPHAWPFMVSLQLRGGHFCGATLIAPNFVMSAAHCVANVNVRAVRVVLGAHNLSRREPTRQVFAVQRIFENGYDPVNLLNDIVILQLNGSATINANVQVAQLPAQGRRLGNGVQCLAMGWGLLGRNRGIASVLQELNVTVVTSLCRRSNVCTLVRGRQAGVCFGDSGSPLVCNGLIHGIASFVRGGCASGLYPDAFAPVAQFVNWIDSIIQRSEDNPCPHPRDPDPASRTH
# Chain of human Beta-secretase (BACE), BACE1 (gene 23621) (P56817 whole entry, looked up): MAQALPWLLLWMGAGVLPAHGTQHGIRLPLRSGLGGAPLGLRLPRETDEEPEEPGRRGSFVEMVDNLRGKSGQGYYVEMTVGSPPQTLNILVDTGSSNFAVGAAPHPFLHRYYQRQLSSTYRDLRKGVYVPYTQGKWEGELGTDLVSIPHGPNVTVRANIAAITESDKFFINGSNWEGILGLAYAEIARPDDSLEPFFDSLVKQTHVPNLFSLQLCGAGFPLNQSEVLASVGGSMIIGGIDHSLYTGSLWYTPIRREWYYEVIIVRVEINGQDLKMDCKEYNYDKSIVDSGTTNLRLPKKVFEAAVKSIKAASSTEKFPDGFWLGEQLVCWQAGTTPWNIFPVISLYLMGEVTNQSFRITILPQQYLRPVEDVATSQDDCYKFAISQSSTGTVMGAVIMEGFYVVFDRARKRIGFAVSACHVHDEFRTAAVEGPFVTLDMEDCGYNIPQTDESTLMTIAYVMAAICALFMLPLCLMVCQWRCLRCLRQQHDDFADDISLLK
# Chain of human Dual Specificity Protein Phosphatase 3 (DUSP3), DUSP3 (gene 1845) (P51452 whole entry, looked up): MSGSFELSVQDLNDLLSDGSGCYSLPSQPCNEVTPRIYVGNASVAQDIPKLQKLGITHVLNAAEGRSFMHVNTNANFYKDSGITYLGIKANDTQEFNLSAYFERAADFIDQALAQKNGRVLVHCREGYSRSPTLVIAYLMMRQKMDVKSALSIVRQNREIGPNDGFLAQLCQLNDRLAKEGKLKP
# Chain of human Caspase 8 (CASP8), CASP8 (gene 841) (Q14790 whole entry, looked up): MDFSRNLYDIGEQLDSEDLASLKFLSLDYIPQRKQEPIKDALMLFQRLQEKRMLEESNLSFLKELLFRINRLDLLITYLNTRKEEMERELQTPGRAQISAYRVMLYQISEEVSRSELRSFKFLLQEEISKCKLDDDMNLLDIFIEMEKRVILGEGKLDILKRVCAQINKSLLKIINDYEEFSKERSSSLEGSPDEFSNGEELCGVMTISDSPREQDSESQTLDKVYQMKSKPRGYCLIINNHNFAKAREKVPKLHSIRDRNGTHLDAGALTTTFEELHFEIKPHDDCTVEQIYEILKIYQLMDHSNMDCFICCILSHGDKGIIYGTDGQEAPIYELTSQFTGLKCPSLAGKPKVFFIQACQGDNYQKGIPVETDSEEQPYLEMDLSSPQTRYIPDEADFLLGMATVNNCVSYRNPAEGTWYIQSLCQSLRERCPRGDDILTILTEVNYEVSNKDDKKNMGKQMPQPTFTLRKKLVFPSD
smiles,measurement,setting,value
N#C[C@@H]1CC(F)(F)CN1C(=O)CNC1CC2CCC(C1)N2c1ncccn1 (some centres not stated),outcome,[1],inactive
same,outcome,[2],inactive
same,outcome,[3],inactive
same,outcome,[4],inactive
c1ccc2cc3c(ccc4ccccc43)cc2c1,outcome,[5],inactive
same,outcome,[6],inactive
same,AC50,[7],46.9 µM (active)
CC(=O)NC1(c2cccc(F)c2)CCN(CC[C@@]2(c3ccc(Cl)c(Cl)c3)CN(c3ccccc3)C(=O)CO2)CC1,AC50,[8],6.63 µM (active)
same,AC50,[9],1.78 µM (active)
same,AC50,[7],8.58 µM (active)
same,AC50,[10],3.79 µM (active)
NC(=O)N1C(=O)C(C(=O)c2cc(Cl)cs2)c2cc(F)c(Cl)cc21 (configuration not stated),AC50,[8],15.7 µM (active)
same,outcome,[9],inactive
same,outcome,[5],inactive
same,AC50,[11],0.139 µM (active)
same,AC50,[12],12.2 µM (active)
same,AC50,[7],16.9 µM (active)
NC(=O)N(O)[C@@H]1C=C[C@H](Oc2cccc(Oc3ccc(F)cc3)c2)C1,AC50,[9],4.62 µM (active)
same,outcome,[10],inactive
Cc1oc(-c2ccccc2)nc1CCOc1ccc(C[C@H](Nc2ccccc2C(=O)c2ccccc2)C(=O)O)cc1,outcome,[9],inactive
same,AC50,[5],8.25 µM (active)
same,AC50,[11],1.17 µM (active)
same,outcome,[13],inactive
same,AC50,[12],14.9 µM (active)
same,AC50,[7],10.6 µM (active)
same,outcome,[4],inactive
O=C(OCCOCCOC(=O)c1ccccc1)c1ccccc1,AC50,[8],15.3 µM (active)
CC#C[C@]1(O)CC[C@H]2[C@@H]3CCC4=CC(=O)CCC4=C3[C@@H](c3ccc(N(C)C)cc3)C[C@@]21C,AC50,[8],4.12 µM (active)
same,outcome,[12],inactive
same,AC50,[7],2.18 µM (active)
same,AC50,[10],4.97 µM (active)
CCCCCCCCOC(=O)CCCCCCCCC(=O)OCCCCCCCC,outcome,[1],inactive
same,outcome,[12],inactive
same,outcome,[4],inactive
CCCCCCCCCCCCc1ccccc1S(=O)(=O)O,AC50,[8],5.06 µM (active)
same,AC50,[1],29.1 µM (active)
same,AC50,[11],2.23 µM (active)
same,AC50,[2],40.2 µM (active)
same,outcome,CDK2 (gene 1017),inactive
same,AC50,[14],17.4 µM (active)
same,AC50,[3],17.3 µM (active)
same,AC50,[7],38 µM (active)
same,AC50,[4],14.2 µM (active)
O=C(O)Cc1cc(I)c(Oc2cc(I)c(O)c(I)c2)c(I)c1,outcome,[9],inactive
same,outcome,[11],inactive
same,outcome,CDK2 (gene 1017),inactive
same,outcome,[14],inactive
same,outcome,[3],inactive
same,AC50,[12],11 µM (active)
same,AC50,[7],18.5 µM (active)
same,outcome,[15],inactive
same,outcome,[16],inactive
same,outcome,[4],inactive
CC[C@H](c1ccc(O)cc1)[C@@H](CC)c1ccc(O)cc1,AC50,[8],0.295 µM (active)
COC(=O)CCCCC(=O)OC,outcome,[11],inactive
CCC(=C(c1ccc(O)cc1)c1ccc(OCCN(C)C)cc1)c1ccccc1,outcome,[1],inactive
same,AC50,[11],16.1 µM (active)
same,outcome,[16],inactive
CCCOc1sc(C(=O)N2CCC(c3cc(CN)ccc3F)CC2)c(C)c1Br,AC50,[8],1.92 µM (active)
same,AC50,[9],14.4 µM (active)
same,AC50,[11],4.17 µM (active)
same,AC50,[12],7.33 µM (active)
same,AC50,[10],8.81 µM (active)
Cc1cc(CCN2CCN(c3nsc4ccccc34)CC2)cc2c1NC(=O)CC2(C)C,AC50,[8],10 µM (active)
same,outcome,[3],inactive
same,AC50,[10],22.2 µM (active)
same,outcome,[4],inactive
Oc1cc2ccccc2c2ccccc12,AC50,[8],0.235 µM (active)
same,AC50,[9],6.68 µM (active)
same,AC50,[5],6.88 µM (active)
same,AC50,Caspase-3 (Homo sapiens),12.6 µM (active)
same,outcome,[13],inactive
same,outcome,[6],inactive
same,AC50,[10],14.1 µM (active)
CC(O)CO (configuration not stated),outcome,Caspase-3 (Homo sapiens),inactive
Nc1cccc2c(N)cccc12,AC50,[8],6.16 µM (active)
same,AC50,[1],3.13 µM (active)
same,AC50,[11],19.5 µM (active)
same,outcome,[7],inactive
same,outcome,[17],inactive
COCC(C)OCC(C)O (configuration not stated),outcome,[18],inactive
same,outcome,[14],inactive
same,outcome,[3],inactive
same,outcome,[4],inactive
c1ccc2c(c1)Cc1ccccc1-2,outcome,[11],inactive
CC(C)(C)c1ccc(O)c(C(C)(C)C)c1,outcome,[11],inactive
CCCCCCCCCCCCCC[N+](C)(C)C,AC50,[11],4.96 µM (active)
C=C(C)C(=O)OCCC(F)(F)C(F)(F)C(F)(F)C(F)(F)C(F)(F)C(F)(F)F,AC50,[6],1.96 µM (active)
CCCOC(=O)c1ccc(O)cc1,outcome,[3],inactive
CCCCCCCCCCCCCCCS(=O)(=O)Oc1ccccc1,outcome,[7],inactive
CCCCCCCC(=O)O,outcome,[16],inactive
CCN(CC)CCNc1ccc(CNC=O)c2sc3ccc(OC)cc3c(=O)c12,AC50,[16],2.1 µM (active)
